Measured values taken from PubChem BioAssay.
Activity calls are given as the source filed them.

Experiments:
[1] = tested on: Plasmodium falciparum Sir2 (PF13_0152, Sir2A); assay: Plasmodium falciparum Sir2A binding compounds – biochemical, small-molecule microarray, 635 nm fluorescence, primary screen (AID 1098); settings: fluorescence 635 nm, higher = more signal;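 further: score merges spot fluorescence intensity with its signal-to-noise ratio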
[2] = probe aDKK1 binding to arrayed compounds – biochemical, biotinylated probe, 635/667 nm fluorescence, primary screen (AID 1099); settings: small-molecule microarray, higher = more signal;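 further: score merges 667nm spot fluorescence with signal to noise across triplicate slides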
[3] = probe aCHRDL2 binding to arrayed compounds – biochemical, biotinylated probe, 635/667 nm fluorescence, primary screen (AID 1100); settings: small-molecule microarray, higher = more signal
[4] = change in splice reporter luminescence, either direction, cell-based, HEK293, spliceosome inhibition project, primary screen (AID 1101); settings: HEK293 splicing luciferase reporter, 24 h, higher = more signal, called active from +8 up or from −8 down;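 further: HEK293 cells carrying a splicing-competent luciferase reporter gene; test concentration not given here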
[5] = target: Fibroblast growth factor 10 (Homo sapiens) (UniProt O15520); assay: compounds binding fibroblast growth factor 10 – biochemical, small-molecule microarray, 635 nm fluorescence, primary screen (AID 1102); settings: FGF10 binding, fluorescence 635 nm, higher = more signal
[6] = tested on: glycogen synthase kinase-3 (GSK3A per assay name; protocol says GSK3B); assay: compounds binding glycogen synthase kinase-3 – biochemical, small-molecule microarray, 635 nm fluorescence, GSK3A, primary screen (AID 1103); settings: fluorescence 635 nm, higher = more signal; further: the record names both GSK3A and GSK3B
[7] = target: Epidermal growth factor receptor (Homo sapiens) (UniProt P00533); assay: compounds binding epidermal growth factor receptor – biochemical, small-molecule microarray, 635 nm fluorescence, primary screen (AID 1104); settings: EGFR binding, higher = more signal;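 further: score merges 667 nm emission intensity with spot signal to noise over triplicate slides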
[8] = target: Follistatin-related protein 3 (Homo sapiens) (UniProt O95633); assay: compounds binding follistatin-related protein 3 – biochemical, small-molecule microarray, 635 nm fluorescence, primary screen (AID 1105); settings: FSTL3 binding, higher = more signal;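 further: score merges emission near 667 nm and signal to noise per printed spot across three slides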
[9] = target: Dickkopf-related protein 1 (Homo sapiens) (UniProt O94907); assay: small molecules binding DKK1 protein – biochemical, small-molecule microarray, 635 nm fluorescence scan, primary screen (AID 1106); settings: higher = more signal;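 further: score merges emission near 667 nm with signal to noise over three replicate slides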
[10] = tested on: Inhibin beta A chain (activin A); assay: small molecules binding activin A – biochemical, small-molecule microarray, 635 nm fluorescence scan, primary screen (AID 1107); settings: INHBA, higher = more signal;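 further: mouse activin A protein probed at 4.33 µg/mL on printed slides; score merges bound-protein fluorescence near 667 nm with spot signal-to-noise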
[11] = tested on: Human papillomavirus type 1a protein E7 (residues 44-93); assay: small molecules binding HPV E7 44-93 – biochemical, small-molecule microarray, residues 44-93, 635 nm fluorescence, primary screen (AID 1108); settings: fluorescence 635 nm, higher = more signal;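 further: E7 fragment applied at 1 µg/mL in TBST for 1 h at 4 C; score combines spot fluorescence with its signal to noise ratio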
[12] = hepatitis C replication reporter changes, two-sided – Huh7 cells, luciferase reporter, HCV replication inhibitor project, primary screen (AID 1109); settings: Huh7 HCV replicon luciferase reporter, 48 h; higher = more signal;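 further: huh7 hepatoma cells harbouring a luciferase neomycin HCV replicon reporter; luciferase luminescence as measure of HCV replicon replication; test concentration not given here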
[13] = target: Left-right determination factor 2 (Homo sapiens) (UniProt O00292); assay: small molecules binding LEFTY2 protein – biochemical, small-molecule microarray, 635 nm fluorescence scan, primary screen (AID 1110); settings: higher = more signal
[14] = target: Calmodulin-1 (Homo sapiens) (UniProt P0DP23); assay: small molecules binding calmodulin-1 with EGTA – biochemical, small-molecule microarray, Cy5-labelled CALM1, profiling panel (AID 1111); settings: Cy5-CALM1 binding fluorescence, higher = more signal;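 further: labelled calmodulin applied in Tris saline Tween buffer holding calcium plus EGTA and DTT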
[15] = target: Calmodulin-1 (Homo sapiens) (UniProt P0DP23); assay: small molecules binding Ca-loaded calmodulin-1 – biochemical, small-molecule microarray, Cy5-labelled CALM1, plus calcium, artefact control for SMM control-protein annotation, profiling panel (AID 1112); settings: Cy5-CALM1 binding fluorescence, higher = more signal;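 further: score merges spot fluorescence with signal to noise from triplicate slides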
[16] = probe aWnt5a binding to arrayed compounds – biochemical, biotinylated probe, 635/667 nm fluorescence, primary screen (AID 1113); settings: small-molecule microarray, higher = more signal;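 further: score merges 667 nm fluorescence intensity with signal-to-noise per printed feature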
[17] = probe aShh binding to arrayed compounds – biochemical, biotinylated probe, 635/667 nm fluorescence, primary screen (AID 1114); settings: small-molecule microarray, higher = more signal;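 further: probe is biotin-labelled aShh protein from a stem cell growth factor screen; measures binding of labelled protein to compounds printed on the slide; score merges feature fluorescence at 667 nm with signal-to-noise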
[18] = probe aNog binding to arrayed compounds – biochemical, biotinylated probe, 635/667 nm fluorescence, primary screen (AID 1115); settings: small-molecule microarray, higher = more signal;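 further: probe is biotinylated aNog protein used at 0.15 µg/mL for 1 h at 4 C; z-score combines 667 nm fluorescence of each spot with its signal to noise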
[19] = target: Torsin-1A-interacting protein 1 (Homo sapiens) (UniProt Q5JTV8); assay: compound microarray binding of lysate hLAP1 – cell lysate, small-molecule microarray, COS7 lysate, 635/667 nm fluorescence, primary screen (AID 1116); settings: 635 nm fluorescence, higher = more signal
[20] = target: Alpha-bungarotoxin (Bungarus multicinctus) (UniProt P60615); assay: compounds binding labelled alpha-BTX control protein – biochemical, small-molecule microarray, Alexa647 label, 635/667 nm fluorescence, artefact control for SMM control protein annotation, profiling panel (AID 1117); settings: alpha-BTX-A647 binding fluorescence, higher = more signal
Alpha-bungarotoxin (Bungarus multicinctus), sequence (P60615 whole entry, looked up): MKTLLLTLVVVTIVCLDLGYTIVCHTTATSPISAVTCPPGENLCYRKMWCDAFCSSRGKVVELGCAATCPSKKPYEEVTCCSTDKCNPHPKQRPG

Left-right determination factor 2 (Homo sapiens), sequence (O00292 whole entry, looked up): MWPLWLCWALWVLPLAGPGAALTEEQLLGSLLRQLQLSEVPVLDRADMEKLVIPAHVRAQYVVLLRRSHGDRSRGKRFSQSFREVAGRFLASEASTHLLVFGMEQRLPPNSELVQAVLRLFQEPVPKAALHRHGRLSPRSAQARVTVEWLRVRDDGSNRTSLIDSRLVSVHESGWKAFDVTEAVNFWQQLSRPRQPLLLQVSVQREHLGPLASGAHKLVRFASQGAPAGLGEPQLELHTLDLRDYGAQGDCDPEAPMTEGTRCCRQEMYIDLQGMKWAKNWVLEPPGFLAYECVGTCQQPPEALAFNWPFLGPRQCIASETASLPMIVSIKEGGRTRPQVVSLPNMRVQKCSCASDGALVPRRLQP
Torsin-1A-interacting protein 1 (Homo sapiens), sequence (Q5JTV8 whole entry, looked up): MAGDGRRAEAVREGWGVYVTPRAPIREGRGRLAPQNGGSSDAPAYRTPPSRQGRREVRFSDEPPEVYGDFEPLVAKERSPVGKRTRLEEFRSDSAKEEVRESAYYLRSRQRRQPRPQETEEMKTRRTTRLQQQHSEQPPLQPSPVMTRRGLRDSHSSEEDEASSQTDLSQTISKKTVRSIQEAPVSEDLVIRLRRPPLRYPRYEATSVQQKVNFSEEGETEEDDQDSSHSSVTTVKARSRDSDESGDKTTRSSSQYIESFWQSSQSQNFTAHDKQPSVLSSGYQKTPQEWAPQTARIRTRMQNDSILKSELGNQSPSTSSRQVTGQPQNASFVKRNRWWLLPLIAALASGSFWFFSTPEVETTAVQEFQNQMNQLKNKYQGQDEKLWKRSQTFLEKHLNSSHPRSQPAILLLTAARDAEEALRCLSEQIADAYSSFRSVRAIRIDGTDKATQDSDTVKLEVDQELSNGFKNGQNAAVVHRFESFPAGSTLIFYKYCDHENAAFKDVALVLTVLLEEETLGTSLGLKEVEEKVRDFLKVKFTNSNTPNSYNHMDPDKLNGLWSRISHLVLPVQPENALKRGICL
Epidermal growth factor receptor (Homo sapiens), sequence (P00533 whole entry, looked up): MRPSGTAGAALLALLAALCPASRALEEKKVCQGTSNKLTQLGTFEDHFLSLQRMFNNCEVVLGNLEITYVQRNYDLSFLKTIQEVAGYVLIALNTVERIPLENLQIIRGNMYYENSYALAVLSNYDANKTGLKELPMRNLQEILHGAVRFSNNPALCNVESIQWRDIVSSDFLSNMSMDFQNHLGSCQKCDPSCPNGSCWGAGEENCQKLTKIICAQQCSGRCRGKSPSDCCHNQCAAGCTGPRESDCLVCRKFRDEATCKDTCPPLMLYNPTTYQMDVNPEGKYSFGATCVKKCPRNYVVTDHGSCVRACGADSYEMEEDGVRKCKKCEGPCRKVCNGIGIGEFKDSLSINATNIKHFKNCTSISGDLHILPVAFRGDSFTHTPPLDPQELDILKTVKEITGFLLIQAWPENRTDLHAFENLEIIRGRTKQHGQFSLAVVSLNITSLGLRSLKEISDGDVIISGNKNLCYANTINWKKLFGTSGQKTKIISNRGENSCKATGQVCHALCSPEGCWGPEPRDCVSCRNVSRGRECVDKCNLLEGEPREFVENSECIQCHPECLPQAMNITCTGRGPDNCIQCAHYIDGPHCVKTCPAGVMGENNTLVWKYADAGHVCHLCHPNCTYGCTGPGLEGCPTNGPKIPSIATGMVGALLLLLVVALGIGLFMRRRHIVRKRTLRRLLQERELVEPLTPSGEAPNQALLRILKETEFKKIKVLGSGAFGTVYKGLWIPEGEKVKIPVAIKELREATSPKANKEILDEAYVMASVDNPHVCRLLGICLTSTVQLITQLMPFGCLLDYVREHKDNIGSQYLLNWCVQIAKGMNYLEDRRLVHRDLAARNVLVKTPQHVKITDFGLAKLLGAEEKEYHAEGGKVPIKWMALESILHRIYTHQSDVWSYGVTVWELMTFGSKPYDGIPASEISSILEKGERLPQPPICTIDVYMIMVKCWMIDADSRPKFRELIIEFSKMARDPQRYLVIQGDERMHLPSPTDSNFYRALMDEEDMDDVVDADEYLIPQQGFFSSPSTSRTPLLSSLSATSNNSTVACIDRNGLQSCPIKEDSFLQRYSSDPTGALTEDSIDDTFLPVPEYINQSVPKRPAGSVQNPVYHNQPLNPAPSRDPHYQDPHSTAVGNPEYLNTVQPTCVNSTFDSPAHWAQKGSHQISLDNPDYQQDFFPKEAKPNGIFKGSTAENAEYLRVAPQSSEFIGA
Follistatin-related protein 3 (Homo sapiens), sequence (O95633 whole entry, looked up): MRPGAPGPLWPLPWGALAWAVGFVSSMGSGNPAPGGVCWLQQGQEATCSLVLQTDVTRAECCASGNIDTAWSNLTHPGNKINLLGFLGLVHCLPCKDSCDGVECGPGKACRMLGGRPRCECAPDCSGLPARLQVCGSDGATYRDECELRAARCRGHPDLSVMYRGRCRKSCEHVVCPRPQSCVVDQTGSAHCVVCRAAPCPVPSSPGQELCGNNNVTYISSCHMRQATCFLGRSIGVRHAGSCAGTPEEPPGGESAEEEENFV
Dickkopf-related protein 1 (Homo sapiens), sequence (O94907 whole entry, looked up): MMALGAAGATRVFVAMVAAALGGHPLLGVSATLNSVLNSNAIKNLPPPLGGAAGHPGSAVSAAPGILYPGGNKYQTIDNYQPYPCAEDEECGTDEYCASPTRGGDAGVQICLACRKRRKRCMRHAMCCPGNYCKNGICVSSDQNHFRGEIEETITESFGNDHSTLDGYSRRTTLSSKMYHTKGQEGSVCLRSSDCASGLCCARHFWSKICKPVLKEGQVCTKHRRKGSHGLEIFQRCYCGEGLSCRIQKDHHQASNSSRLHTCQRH
Fibroblast growth factor 10 (Homo sapiens), sequence (O15520 whole entry, looked up): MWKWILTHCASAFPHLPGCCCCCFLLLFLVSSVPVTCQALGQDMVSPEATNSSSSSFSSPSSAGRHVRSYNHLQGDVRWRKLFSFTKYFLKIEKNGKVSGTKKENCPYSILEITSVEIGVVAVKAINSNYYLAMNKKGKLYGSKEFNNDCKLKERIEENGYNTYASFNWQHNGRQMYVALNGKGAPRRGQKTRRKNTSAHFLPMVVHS

| SMILES | composite z-score [1] | composite z-score [2] | composite z-score [3] | z-score [4] | composite z-score [5] | composite z-score [6] | composite z-score [7] | composite z-score [8] | composite z-score [9] | composite z-score [10] | composite z-score [11] | z-score [12] | composite z-score [13] | composite z-score [14] | composite z-score [15] | composite z-score [16] | composite z-score [17] | composite z-score [18] | composite z-score [19] | composite z-score [20] |
| --- | --- | --- | --- | --- | --- | --- | --- | --- | --- | --- | --- | --- | --- | --- | --- | --- | --- | --- | --- | --- |
| [N-]=[N+]=NCc1ccccc1C[C@@]1(C(=O)NCc2ccccc2)N=C(c2ccc(OCCCO)cc2)O[C@@H]1c1ccccc1CN=[N+]=[N-] | 1.39 | 1.09 | 1.06 | 0.48 (inactive) | 0.639 | 1.13 | -0.286 | -0.0894 | -0.242 | 0.123 | -0.0428 | -2.52 | -0.372 | 1.51 | 0.924 | 0.178 | 0.274 | 1.88 | 2.59 | 1.49 |
| COc1ccc(C(=O)Nc2cccc(CN3C(=O)[C@@]4(O[C@@H](CCn5cc([C@H](O)c6ccccc6)nn5)[C@H]([Si](C)(C)c5ccc(OC)cc5)[C@H]4C)c4ccccc43)c2)cc1 | 1.19 | 0.142 | 0.634 | -1.46 (inactive) | 1.21 | 0.175 | -0.219 | 0.206 | 0.249 | 1.16 | -0.32 | -5.06 | 0.534 | -0.0819 | -0.346 | 0.0279 | -0.262 | -0.205 | 0.485 | 0.935 |
| O=C1O[C@H](c2ccccc2)[C@H](c2ccccc2)N2[C@H]1[C@@H](C(=O)NC[C@H](O)c1ccccc1)[C@]1(C(=O)Nc3ccc(C#CC4(O)CCCCCC4)cc31)[C@H]2c1ccccc1OCCO | 1.51 | -0.26 | -0.313 | -1.11 (inactive) | 1.17 | 1.16 | -0.028 | 0.948 | 0.178 | 0.048 | 1.36 | -3.12 | -0.0569 | 0.9 | 0.26 | -0.145 | 0.147 | 0.52 | 0.791 | 0.837 |
| COc1ccc(C#Cc2ccc3c(c2)[C@]2(C(=O)N3)[C@H](c3ccc(OCCO)cc3)N3[C@H](c4ccccc4)[C@H](c4ccccc4)OC(=O)[C@H]3[C@@H]2C(=O)Nc2nc3ccccc3s2)cc1 | 1.29 | 0.771 | 0.72 | 3.63 (inactive) | 1.3 | 1.29 | 0.655 | 1.38 | 0.618 | 0.331 | 1.34 | -2 | 0.776 | 1.57 | 0.446 | 0.104 | 0.0711 | 0.83 | 0.0329 | 1.52 |
| COCCOC(=O)N1C(=O)[C@@]2(c3cc(C#CC4(O)CCCCCC4)ccc31)[C@H](c1ccc(O)cc1)N1[C@H](c3ccccc3)[C@H](c3ccccc3)OC(=O)[C@H]1[C@@H]2C(=O)N1CCc2cc(OC)c(OC)cc2C1 | 1.23 | -0.226 | 0.687 | -0.597 (inactive) | -0.681 | -0.32 | -0.705 | -1.15 | -0.591 | 0.0107 | -0.213 | -0.302 | -1.24 | -0.548 | -0.179 | -0.145 | 0.0756 | -0.321 | 0.282 | -0.678 |
| CCCCCCCCCCC(O)C1C=CC2C(=O)N(c3ccccc3)C(=O)C2N1Nc1ccc([N+](=O)[O-])cc1 (stereo not given) | 1.34 | -0.101 | 0.584 | 0.823 (inactive) | 0.668 | 1.29 | 0.352 | 1.01 | 0.0052 | 0.559 | 1.41 | -2.47 | -0.193 | 1.01 | 0.496 | -0.0263 | -0.0146 | 1.1 | -0.105 | 1 |
| CCCCC(=O)N(Cc1ccccc1F)[C@@H]1CC(C(=O)NCCO)=C[C@H](Oc2c(I)cc(CO)cc2OC)[C@H]1O | 1.09 | -0.22 | -0.327 | -0.0457 (inactive) | 1.46 | 1.34 | 0.91 | 1.13 | 1.96 | 0.535 | 1.42 | -1.06 | 1.29 | 3.17 | 1.4 | 0.0004 | 0.123 | -0.083 | 0.994 | 1.79 |
| [N-]=[N+]=NCc1ccccc1C[C@]1(C(=O)NCCN2CCOCC2)N=C(c2ccc(OCCCO)cc2)O[C@H]1c1ccccc1CN=[N+]=[N-] | 1.5 | 0.304 | 0.71 | -1.27 (inactive) | 1.48 | 1.32 | 0.357 | 0.535 | 0.16 | 0.928 | 1.43 | -3.91 | 0.278 | 0.86 | 0.368 | -0.124 | -0.146 | -0.158 | 1.59 | 1.28 |
| C=CCC(OC(C)=O)[C@@H]1[C@@H](N(Cc2cc3ccccc3o2)C(=O)c2ccc(-c3ccccc3)cc2)c2cc(OCCCO)ccc2N1C(=O)Cc1ccc2ccccc2c1 (stereo not given in full) | -0.366 | -0.172 | 0.351 | 0.121 (inactive) | -0.0752 | -0.418 | -0.227 | -0.187 | -0.251 | 1.2 | 0.006 | -0.532 | -0.36 | -0.27 | 0.459 | -0.0704 | -0.0709 | -0.267 | 0.0452 | 0.738 |
| O=C1[C@H]2C=C(Br)[C@H](C[C@@H]2OCCOCCO)[C@@]12CO2 | 0.146 | -0.119 | -0.115 | 0.651 (inactive) | 0.527 | 0.144 | 0.475 | 0.118 | 0.18 | 1.02 | 0.0617 | -1.85 | 0.348 | -0.2 | -0.341 | -0.0944 | -0.0769 | -0.303 | 0.0452 | 0.554 |
| CCCC[C@@H]1C[C@H]1[C@@H](NC(=O)c1ccccc1)c1ccc(-c2ccccc2)cc1 | -0.616 | -0.0102 | 0.754 | -3.53 (inactive) | 0.0096 | -0.372 | 0.0518 | 0.12 | 0.228 | 0.715 | 1.34 | -2.9 | 0.0692 | 0.232 | 0.596 | 0.0375 | 0.1 | -0.421 | 0.0036 | 0.805 |
| COc1ccc([Si](C)(C)[C@H]2[C@H](CCO)O[C@@]3(C(=O)N(Cc4cccc(N5C(=O)c6cccc7cccc5c67)c4)c4ccccc43)[C@@H]2C)cc1 | 1.25 | -0.207 | 0.442 | -1.27 (inactive) | 0.668 | 0.149 | -0.437 | 0.277 | -0.701 | -0.345 | 1.06 | -4.97 | -0.652 | 1.04 | 0.591 | 0.0618 | 0.0121 | 0.741 | 0.116 | 0.621 |
| CC(C)C(=C=CC[C@H](O)c1ccccc1OCCO)CCO | 0.0112 | 0.292 | -0.0417 | 0.232 (inactive) | 0.0544 | -0.144 | -0.585 | -0.449 | -0.679 | 0.913 | 1.31 | -1.32 | -0.378 | -0.274 | 0.0647 | -0.0643 | 0.0639 | -0.0546 | 1.02 | 1.92 |
| C=CCOC(=O)[C@@H]1[C@H]2C(=O)O[C@H](c3ccccc3)[C@H](c3ccccc3)N2[C@H](c2ccc(OCCOC(=O)[C@H]3C[C@H]4C(=O)N[C@@H](CCCC[N+](C)(C)C)C(=O)N4[C@H]3c3cccc(OCCO)c3)cc2)[C@@]12C(=O)Nc1ccc(I)cc12 | 1.53 | 0.135 | -0.0036 | -0.241 (inactive) | 1.21 | 1.29 | 1.32 | 1.43 | 1.7 | 0.538 | 1.14 | -1.29 | 1.08 | 0.38 | -0.0134 | -0.091 | -0.153 | -0.033 | 0.896 | 0.642 |
| COCCOC(=O)N1C(=O)[C@@]2(c3cc(C#Cc4ccc(OC)cc4)ccc31)[C@H](C(N)=O)[C@H]1C(=O)O[C@H](c3ccccc3)[C@H](c3ccccc3)N1[C@@H]2c1ccc(O)cc1 | 0.356 | -0.76 | -0.318 | -0.298 (inactive) | -1.67 | -1.53 | -1.67 | -1.95 | -2.42 | -0.115 | -0.426 | -1.01 | -1.58 | -0.844 | 0.247 | 0.0243 | -0.487 | 0.909 | 0.127 | -1.05 |
